From PubChem BioAssay AID1159580 (chemical genetic matrix, 2015)
Several values for one entry are separate records, joined by “and”; a condition that tells them apart may be missing. Equal entries are not always repeated. Hit rate of the full screen: of about 5,500 compounds, about 2,000 (36%) were called active. Another 18% or so got no clear call; they are omitted. Rule as the data show it: active = normalized growth mostly below about 0.91 (no sharp cut-off); inconclusive = no clear call, values can overlap the other calls; inactive = mostly above about 0.92. The list shows a part of the results.

Test: chemical genetic growth profiling, strain panel (AID 1159580);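 also: tested at 20 µM; growth read once vehicle control cultures reached saturation at 30 °C; 1 = growth at the plate median or of vehicle wells; lower values mean less growth of the strain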
Conditions: S. cerevisiae deletion strains, growth OD

Measured: normalized growth

CN(C)CCN(Cc1cccs1)c1ccccn1
inactive: locus YAL021C, strain ccr4, active compounds read low 1 | locus YAL026C, strain drs2, active compounds read low 1.01 | locus YAL030W, strain snc1, active compounds read low 1 | locus YAL040C, strain CLN3, active compounds read low 1.02 | locus YBL061C, strain skt5, active compounds read low 1 | locus YBR009C, strain hhf1, active compounds read low 0.996 | locus YBR021W, strain FUR4, active compounds read low 1.01 | locus YBR023C, strain chs3, active compounds read low 1.01 | locus YBR171W, strain sec66, active compounds read low 1.01 | locus YBR229C, strain ROT2, active compounds read low 1 | locus YBR231C, strain swc5, active compounds read low 1.01 | locus YBR279W, strain paf1, active compounds read low 1 | locus YCL011C, strain gbp2, active compounds read low 1.01 | locus YCL016C, strain dcc1, active compounds read low 1.01 | locus YCL029C, strain bik1, active compounds read low 1.02 | locus YCL061C, strain MRC1 (second series), active compounds read low 1.01 | locus YCL061C, strain MRC1, active compounds read low 1.01 | locus YCL069W, strain vba3, active compounds read low 1.01 | locus YCR088W, strain abp1, active compounds read low 1.01 | locus YDL005C, strain med2, active compounds read low 1.01 | locus YDL035C, strain GPR1, active compounds read low 1 | locus YDL040C, strain nat1, active compounds read low 1.01 | locus YDL074C, strain BRE1, active compounds read low 0.974 | locus YDL101C, strain DUN1, active compounds read low 0.99 | locus YDL134C, strain PPH21, active compounds read low 1.02 | locus YDL185W, strain tfp1, active compounds read low 1.02 | locus YDL192W, strain arf1, active compounds read low 1.01 | locus YDR001C, strain nth1, active compounds read low 1.01 | locus YDR069C, strain doa4, active compounds read low 1 | locus YDR101C, strain arx1, active compounds read low 0.957 | locus YDR137W, strain rgp1, active compounds read low 1.03 | locus YDR150W, strain NUM1, active compounds read low 1.02 | locus YDR159W, strain sac3, active compounds read low 1.01 | locus YDR162C, strain NBP2, active compounds read low 1.01 | locus YDR195W, strain ref2 0.999 | locus YDR297W, strain sur2, active compounds read low 0.999 | locus YDR318W, strain mcm21, active compounds read low 1.02 | locus YDR334W, strain swr1, active compounds read low 1.02 | locus YDR335W, strain msn5, active compounds read low 1.01 | locus YDR363W, strain ESC2, active compounds read low 0.986 | locus YDR388W, active compounds read low 1.02 | locus YDR392W, strain spt3, active compounds read low 1.01 | locus YDR502C, strain sam2, active compounds read low 1 | locus YEL003W, strain gim4, active compounds read low 1.01 | locus YEL037C, strain rad23, active compounds read low 1.01 | locus YEL061C, strain CIN8 (second series), active compounds read low 1.01 | locus YEL061C, strain CIN8, active compounds read low 1 | locus YER002W, strain NOP16, active compounds read low 1.01 | locus YER015W, strain faa2, active compounds read low 1 | locus YER016W, strain bim1, active compounds read low 1.01 | locus YER110C, active compounds read low 1.01 | locus YER111C, strain swi4, active compounds read low 1.02 | locus YER155C, strain BEM2 (second series), active compounds read low 1.01 | locus YER155C, strain BEM2, active compounds read low 1.01 | locus YER167W, strain BCK2, active compounds read low 1.01 | locus YFR010W, strain ubp6, active compounds read low 1.01 | locus YGL078C, strain dbp3, active compounds read low 1.01 | locus YGL086W, strain mad1, active compounds read low 0.982 | locus YGL167C, strain pmr1, active compounds read low 1.01 | locus YGL173C, strain kem1, active compounds read low 1.01 | locus YGL227W, strain vid30, active compounds read low 1.01 | locus YGL240W, strain doc1, active compounds read low 1.02 | locus YGL248W, strain PDE1, active compounds read low 0.993 | locus YGL253W, strain hxk2, active compounds read low 1.02 | locus YGR078C, strain PAC10, active compounds read low 1.01 | locus YGR135W, strain pre9, active compounds read low 1.05 | locus YGR229C, strain SMI1, active compounds read low 0.996 | locus YGR252W, strain gcn5, active compounds read low 1.07 | locus YHR013C, strain ard1, active compounds read low 0.993 | locus YHR027C, strain rpn1, active compounds read low 1 | locus YHR030C, strain SLT2, active compounds read low 1.01 and 0.934 | locus YHR079C, strain IRE1 (second series), active compounds read low 1.01 | locus YHR079C, strain IRE1, active compounds read low 0.98 | locus YHR094C, strain hxt1, active compounds read low 1.01 | locus YHR129C, strain ARP1, active compounds read low 1.01 | locus YHR142W, strain chs7, active compounds read low 1.01 | locus YHR200W, strain rpn10, active compounds read low 1.01 | locus YIL066C, strain RNR3, active compounds read low 1.01 | locus YIL073C, strain SPO22, active compounds read low 1.07 | locus YIL125W, strain kgd1, active compounds read low 0.993 | locus YIR030C, strain dcg1, active compounds read low 1.01 | locus YJL092W, strain hpr5, active compounds read low 1 | locus YJL095W, strain BCK1 (second series), active compounds read low 1.01 | locus YJL095W, strain BCK1, active compounds read low 0.993 and 0.95 | locus YJL115W, strain asf1, active compounds read low 1.03 | locus YJL129C, strain trk1, active compounds read low 1 | locus YJL134W, strain LCB3, active compounds read low 1.01 | locus YJL154C, strain vps35, active compounds read low 1.01 | locus YJL164C, strain tpk1, active compounds read low 1 | locus YJL166W, strain qcr8, active compounds read low 1 | locus YJL168C, strain set2, active compounds read low 1.01 | locus YJL187C, strain SWE1 (second series), active compounds read low 0.998 | locus YJL187C, strain SWE1, active compounds read low 1 | locus YJR043C, strain POL32, active compounds read low 1.01
